Laboratory results: PubChem BioAssay AID1117319 (Southern Research Institute, 2015)
“And” between values parts separate entries of the source, which are not always exact repeats. Equal entries are not always repeated. Screen size: about 260,000 compounds; about 1,500 (0.58%) were called active. Roughly 5% stayed inconclusive and do not appear here.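 The calls were made as follows: active = inhibition above a set limit at one or more doses, reproduced on every date tested; inconclusive = results disagree between test dates, or hit never tested in dose response; inactive = the rest.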 A selection follows. Results with a measured potency or affinity are listed apart.

biological target: Virion infectivity factor (Human immunodeficiency virus type 1 group M subtype B (isolate BH10)) + Virion infectivity factor (Human immunodeficiency virus type 1 group M subtype B (isolate BRU/LAI)) + Virion infectivity factor (Human immunodeficiency virus type 1 group M subtype B (isolate PCV12)) + Virion infectivity factor (Human immunodeficiency virus type 1 group M subtype B (isolate HXB2)) + DNA dC->dU-editing enzyme APOBEC-3G (Homo sapiens) (UniProt P69720+P69721+P69722+P69723+Q9HC16); experiment: inhibitors of Vif binding to APOBEC3G peptide, primary screen, biochemical, TR-FRET, GST-Vif 1-94, biotin-A3G peptide, dose response retest (AID 1117319); conditions: active compounds read high;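 also: Vif residues 1-94 fused to GST binding biotinylated APOBEC3G peptide 110-148; 0% = full assay without inhibitor and 100% = GST in place of GST-Vif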

inhibition, inactive:
CCN(CC)c1ccc(/C=N/NS(=O)(=O)c2ccc(CNC(C)=O)cc2)cc1 -3.65%
COc1cccc(OCc2cc(/C=N/NC(=O)c3ccn[nH]3)ccc2OC)c1 0.65%
COC(=O)C1=C(N)N(c2ccc(F)cc2)C2=C(C(=O)CCC2)C1c1ccc2c(c1)OCO2 (stereo unspecified) -32.1%
Cn1c(SCCOc2ccc(Cl)cc2)nnc1-c1ccncc1 3.6%
Cn1c(SCCOc2ccc(F)cc2)nnc1-c1ccncc1 -1.32%
CCOc1ccccc1NC(=S)NCC1CCCO1 (stereo unspecified) -2.09%
CCOc1ccc(C(=O)NCC2CCCO2)cc1OCC (stereo unspecified) 1.97%
CC(=O)c1c(C)[nH]c(C(=O)NCc2ccc(F)cc2)c1C -3.52%
NC(=O)NC(=O)COC(=O)c1ccc(Cl)c(S(=O)(=O)N(Cc2ccccc2)c2ccc(Cl)cc2)c1 -3.29%
Cc1cccc(Nc2nc(-c3cccs3)cs2)n1 8.51%
CCNc1c(C(=O)O)ccc2c1C(=O)c1ccccc1C2=O 32.2%
O=C(O)c1ccc2c(c1Nc1ccccc1)C(=O)c1ccccc1C2=O -2.59%
COc1ccc(C(=O)NC2CC2)cc1OC1CCN(Cc2ccccc2F)CC1 -1.16%
Nc1nnnn1/N=C/c1cccc(O)c1 9.19%
O=C(CSc1nc(O)c(C2CCCCC2)c(=O)[nH]1)NCC1CCCO1 (stereo unspecified) 14.4%
Cc1ccc(CNC(=O)C2CC(=O)N(c3ccc(OCC(=O)N4CCCC4)cc3)C2)cc1 (stereo unspecified) -0.42%
O=C(c1ccc(Cl)cc1)c1cnc(-c2ccccc2)s1 -2.61%
Cc1ccc(C=C2C=C(c3ccccc3)OC2=O)cc1 6.6%
O=C1OC(c2ccc(F)cc2)=C/C1=C\c1ccc(O)cc1 -0.55%
C=CCN(C(=O)Nc1ccc(OC)cc1)c1nnc(-c2ccncc2)s1 -4.12%
CC(=O)Nc1cc(C)nn1-c1nc2ccccc2s1 -19.4%
Cc1cc(NC(=O)CCl)n(-c2nc3ccccc3s2)n1 -1.34%
O=C1CSC(c2ccc(Cl)cc2)N1c1cccnc1 (stereo unspecified) 3.17%
CCOC(=O)C1CCN(c2ncnc3c2cnn3-c2ccc(Cl)cc2)CC1 -26.4%
CCOC(=O)C1CCCN(c2ncnc3c2cnn3-c2ccc(OC)cc2)C1 (stereo unspecified) -2.45%
O=C(CSc1ccc(Cl)cc1)NNC(=O)c1ccco1 2.28%
O=C(CCSc1ccc(Cl)cc1)c1ccco1 2.25%
COc1ccc(NS(=O)(=O)c2cccc(Cl)c2)cc1S(=O)(=O)N1CCCCC1 2.26%
COc1ccc(NS(=O)(=O)c2cc(Cl)ccc2Cl)cc1S(=O)(=O)N1CCCCC1 10.3%
Nc1nc(Cn2nnc(-c3ccccc3F)n2)nc(N2CCOCC2)n1 -5.97%
COc1ccc(N=CC2=C(O)CCCC2=O)cc1 72.2%
CC1(C)CC(=O)C(C=Nc2ccc(O)cc2)=C(O)C1 21.5%
COC(=O)c1cccc(COC(=O)c2ccc(N(C)C)cc2)c1 -1.93%
CC1CCCCN1C(=O)CSc1nc2ccccc2[nH]1 (stereo unspecified) -5.81%
COc1ccc(O)c(/C=N/NC(=S)Nc2cccc(S(=O)(=O)N(C)C)c2)c1 12.6%
Cc1cccc(N/N=C/c2ccncc2)c1 4.59%
CCn1c(C)nc2cc(C(=O)N/N=C/c3ccccc3)ccc21 4.16%
Cc1cccc(N/N=C/c2ccccc2O)c1 0.12%
CCOc1ccccc1/C=N/NC(=O)c1cccc(S(=O)(=O)N(CC)CC)c1 -6.17%
CN(C)S(=O)(=O)c1cccc(NC(=S)N/N=C/c2cc(Br)ccc2O)c1 9.46%
CCn1c(C)nc2cc(C(=O)N/N=C/c3ccccc3C)ccc21 -5.98%
CCN(CC)S(=O)(=O)c1cccc(C(=O)N/N=C/c2cc(OC)c(O)c(OC)c2)c1 1.27%
CS/C(=N\S(=O)(=O)c1ccc(N)cc1)NS(=O)(=O)c1cccs1 4.67%
O=C(Nc1nnc(CCc2ccccc2)s1)c1ccco1 -2.33%
CSc1nnc(-c2cccc(C)c2)n1N -5.45%
CCOCCCn1c(=NC(=O)c2ccco2)c(C(=O)OCC)cc2c(=O)n3cccc(C)c3nc21 8.51%
O=C(NCc1ccccc1)C1=C[C@H](C2CC2)C[C@H](OCCCCO)O1 -0.51%
CC1=C(C(=O)OCC2CCCO2)C(c2ccc(O)cc2)NC(=O)N1 (stereo unspecified) 10.8%
CCN(C(=O)c1cc2ccccc2o1)C12CC3CC(CC(C3)C1)C2 -6.34%
O=C(N/N=C/c1ccc(Br)o1)/C(=C/c1ccc([N+](=O)[O-])cc1)NC(=O)c1ccccc1 12.1%
CN(C)c1ccc(/C=C(/NC(=O)c2ccccc2)C(=O)N/N=C/c2ccc([N+](=O)[O-])c(O)c2)cc1 15.2% and -3.76%
Cc1cc(=O)oc2cc(OCC(=O)OCC(=O)Nc3ccc4ccccc4c3)ccc12 -10.1%
Cn1nnnc1SCC(=O)N1c2ccccc2CCc2ccccc21 3.78%
CC(C)(Oc1ccc(-c2ccco2)cc1)C(=O)O 3.13%
O=C(O)c1sc(C(=O)O)c(-c2ccccc2)c1-c1ccccc1 2.28%
O=S(=O)(c1ccccc1)N1N=C(c2ccc(Cl)cc2)CC1c1ccco1 (stereo unspecified) 4.42%
O=C(/C=C/c1ccccc1)Nn1cnnc1 -6.05%
NC(=O)Cc1ccc(C(=O)c2ccc(F)cc2)s1 -4.28%
Cc1ccccc1OCCC(=O)OCC(=O)NCCc1ccc(S(N)(=O)=O)cc1 -1.77%
CCOc1ccccc1C(=O)NCC(=O)NCCc1ccc(S(N)(=O)=O)cc1 0.59%
COc1ccccc1C(=O)Nc1cccc(NC(C)=O)c1 12.4%
Cc1ccc(S(=O)(=O)N(C(=O)c2ccncc2)c2ccc3oc4c(c3c2)CCCC4)cc1[N+](=O)[O-] -4.21%
Oc1ccc2oc3c(c2c1C=NCc1ccncc1)CCCC3 24.2%
CCOc1ccccc1C(=O)N[C@H](C(=O)Nc1ccc(OC)c(S(=O)(=O)N2CCOCC2)c1)C(C)C -13.1%
O=C1OCCC1Sc1nnc(-c2cccnc2)n1-c1ccccc1F (stereo unspecified) 5.98%
CCOC(=O)N1CCN(Cc2nnc(-c3cccc(Br)c3)o2)CC1 -4.74%
Cc1ccc2cc(C#N)c(N3CCN(C)CC3)nc2c1 3.3%
Cc1ccc2nc(N3CCN(C)CC3)c(C#N)cc2c1 1.03%
Cn1c(N)c(C(=O)COC(=O)/C=C/c2ccccc2F)c(=O)n(C)c1=O 0.83%
C/C(=N\NC(=O)c1ccc([N+](=O)[O-])cc1)c1cc2ccccc2oc1=O 13.4%
COc1cccc(C(C)=NNc2ccc([N+](=O)[O-])cc2[N+](=O)[O-])c1OC 0.32%
Cc1cc(N/N=C/c2cccc(F)c2)nc(NCc2ccccc2)n1 4.51%
Cc1cccc(-n2c(N)cc(=O)nc2SC(C)C(=O)NC2CCCCC2)c1 (stereo unspecified) -1.72%
Nc1cc(=O)nc(SCC(=O)NC2CCCCC2)n1-c1ccccc1 -0.99%
O=[N+]([O-])c1ccc(O)c(C2=NNC(c3ccccc3F)C2)c1 (stereo unspecified) 13.2%
O=C(N/N=C/c1cc2c(cc1Br)OCO2)c1ccccn1 7.07%
O=C(O)c1ccc(S(=O)(=O)N2CCCCCC2)cc1 1.58%
O=C(O)c1ccc(S(=O)(=O)N2CCCCCCC2)cc1 1.86%
CC(C)(C)c1cc(NC(=O)COC(=O)C2CC2)n(-c2ccccc2)n1 -5.93%
COc1cc(OC)nc(NC(=O)CN2CCN(c3ccc(F)cc3)CC2)n1 4.2%
CC(=O)C1=C(C)NC(=O)NC1c1cccs1 (stereo unspecified) 7.19%
CC1=C(C(=O)OC(C)C)C(c2cccs2)C(C(=O)OC(C)C)=C(C)N1 -3.55%
COC(=O)c1ccc2c(=O)n(CC3CCCO3)c(SCC(=O)Nc3ccc(OC)cc3OC)nc2c1 (stereo unspecified) -7.78%
CCCN1C2CCCC1CC(NC(=O)c1cc(OC)c(OC)c(OC)c1)C2 (stereo unspecified) 9.1%
COc1ccc(C(=O)NC2CC3CCCC(C2)N3CC(C)C)cc1OC (stereo unspecified) -7.52%
Cc1noc(C)c1CSc1ncnc2sc3c(c12)CCC3 -4.14%
COc1ccc(/C(N)=N/OC(=O)c2ccco2)cc1 -1.36%
CCN1C(=O)c2ccccc2S(=O)c2ccc(C(=O)N3CCN(C(=O)c4ccco4)CC3)cc21 (stereo unspecified) 1.84%
O=C1c2ccccc2-c2c1cccc2C(=O)N1CCN(C(=O)c2ccco2)CC1 18.7%
CCOC(=O)c1c(/N=C/c2cccc([N+](=O)[O-])c2O)sc2c1CCC2 27%
CCCCn1cnc2c(SCc3ccc(Br)cc3)nc(N)nc21 -11.3%
CC(CN(C(N)=O)c1ccccc1O)C(=O)O (stereo unspecified) 17.1%
CC(CC(C)C(=O)Nc1ccccc1C(C)(C)C)C(=O)O (stereo unspecified) 5.47%
CCC1CCCCN1C(=O)COc1cc(=O)n(C)c2ccccc12 (stereo unspecified) 1.25%
O=C1c2cccc(O)c2C(=O)c2c(O)cccc21 23.8%
O=C1c2cccc(NCCNCCO)c2C(=O)c2cccc(NCCNCCO)c21 -16.1%
